These results are taken from article PMC7862700, “An all-to-all approach to the identification of sequence-specific readers for epigenetic DNA modifications on cytosine”.

Common to all, as to experiment: DAPPL (digital affinity profiling via proximity ligation, sequencing); 10 mM Tris-HCl pH 7.5, 50 mM NaCl, 1 mM DTT, 4% glycerol, room temperature, 30 min; GST-TFs on glutathione beads, 16-mer random dsDNA library, 0.1% formaldehyde crosslink after washing; high values mean tight binding
One assay has as its target T1, FEV (Homo sapiens, UniProt Q99581 1-238).
T1 sequence: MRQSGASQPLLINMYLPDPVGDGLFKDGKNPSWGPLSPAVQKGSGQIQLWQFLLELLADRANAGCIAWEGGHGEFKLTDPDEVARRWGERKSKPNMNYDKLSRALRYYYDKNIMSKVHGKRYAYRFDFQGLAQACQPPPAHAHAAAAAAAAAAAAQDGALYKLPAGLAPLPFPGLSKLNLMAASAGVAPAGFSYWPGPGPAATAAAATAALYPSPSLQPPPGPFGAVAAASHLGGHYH
Particulars: protein: recombinant; tags: N-terminal GST; dsDNA, one strand shown. The method, boiled down: (§1)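 Human transcription factors were made in yeast as GST fusions, captured on glutathione beads and barcoded with DNA. With a tag-only sample included, the pool was incubated with 200 nmole of a random double-stranded 16-mer DNA library in Tris/NaCl/DTT/glycerol buffer at room temperature for 30 min, then crosslinked with 0.1% formaldehyde after washing, ligated by proximity, amplified and sequenced. For binding signal, each hexamer's read frequency for a factor is divided by its frequency for the tag-only sample.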

Another assay addresses ETV5 (Homo sapiens, UniProt P41161 1-510). Particulars: protein: recombinant; tags: N-terminal GST; dsDNA, one strand shown. In outline: as §1
In the next assay the target is HSF1 (Homo sapiens, UniProt Q00613 1-529). Particulars: protein: recombinant; tags: N-terminal GST; chain copies: 3; dsDNA, one strand shown. The method, boiled down:
as §1

A further assay addresses T2, SPIC (Homo sapiens, UniProt Q8N5J4 1-248).
T2 sequence: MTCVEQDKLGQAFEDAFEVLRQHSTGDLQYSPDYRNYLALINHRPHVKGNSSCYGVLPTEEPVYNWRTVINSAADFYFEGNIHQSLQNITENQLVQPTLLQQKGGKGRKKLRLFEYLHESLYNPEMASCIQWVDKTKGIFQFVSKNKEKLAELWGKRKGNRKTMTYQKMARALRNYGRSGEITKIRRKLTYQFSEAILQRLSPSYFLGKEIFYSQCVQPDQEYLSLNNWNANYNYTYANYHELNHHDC
Particulars: protein: recombinant; tags: N-terminal GST; dsDNA, one strand shown. The method, boiled down:
as §1

For a further assay, the target named is ELF4 (Homo sapiens, UniProt Q99607 1-663). To be noted: protein: recombinant; tags: N-terminal GST; dsDNA, one strand shown. The method, boiled down:
as §1

The next assay concerns the target T3, ELK4 (Homo sapiens, UniProt P28324-2 1-405).
T3 sequence: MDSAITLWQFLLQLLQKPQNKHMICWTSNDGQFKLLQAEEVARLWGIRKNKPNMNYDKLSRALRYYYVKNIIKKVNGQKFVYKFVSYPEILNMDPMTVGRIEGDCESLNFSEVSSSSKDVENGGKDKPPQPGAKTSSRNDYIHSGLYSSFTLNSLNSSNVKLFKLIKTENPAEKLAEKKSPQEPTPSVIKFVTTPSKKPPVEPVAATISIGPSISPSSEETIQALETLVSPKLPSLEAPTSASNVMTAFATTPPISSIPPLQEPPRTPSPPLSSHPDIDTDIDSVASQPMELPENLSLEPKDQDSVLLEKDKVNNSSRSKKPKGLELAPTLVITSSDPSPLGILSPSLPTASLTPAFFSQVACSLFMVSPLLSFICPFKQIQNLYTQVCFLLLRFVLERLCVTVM
To be noted: protein: recombinant; tags: N-terminal GST; dsDNA, one strand shown. In outline:
as §1

Another assay concerns the target T4, ETV2 (Homo sapiens, UniProt O00321 1-342).
T4 sequence: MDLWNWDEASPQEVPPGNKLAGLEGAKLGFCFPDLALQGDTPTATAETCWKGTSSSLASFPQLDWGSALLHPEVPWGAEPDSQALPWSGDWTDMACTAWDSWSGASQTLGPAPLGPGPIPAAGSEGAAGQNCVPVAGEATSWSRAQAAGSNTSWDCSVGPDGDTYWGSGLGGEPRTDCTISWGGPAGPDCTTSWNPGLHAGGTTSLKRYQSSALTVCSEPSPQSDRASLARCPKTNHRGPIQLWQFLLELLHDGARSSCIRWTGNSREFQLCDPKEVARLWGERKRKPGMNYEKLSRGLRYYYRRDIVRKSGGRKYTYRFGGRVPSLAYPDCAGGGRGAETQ
Particulars: protein: recombinant; tags: N-terminal GST; dsDNA, one strand shown. In outline: as §1

For the next assay, the target named is T5, ELF3 (Homo sapiens, UniProt P78545 1-371).
T5 sequence: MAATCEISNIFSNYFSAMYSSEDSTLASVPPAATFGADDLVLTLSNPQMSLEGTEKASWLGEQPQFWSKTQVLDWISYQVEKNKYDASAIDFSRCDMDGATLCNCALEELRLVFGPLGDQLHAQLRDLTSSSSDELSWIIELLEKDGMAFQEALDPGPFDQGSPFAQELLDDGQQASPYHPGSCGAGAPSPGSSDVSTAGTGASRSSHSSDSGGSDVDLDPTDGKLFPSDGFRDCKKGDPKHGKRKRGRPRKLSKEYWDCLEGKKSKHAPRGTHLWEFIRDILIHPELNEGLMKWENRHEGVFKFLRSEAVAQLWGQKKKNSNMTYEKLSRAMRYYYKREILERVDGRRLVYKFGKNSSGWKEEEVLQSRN
To be noted: protein: recombinant; tags: N-terminal GST; dsDNA, one strand shown. In outline: as §1

A further assay concerns the target CRX (Homo sapiens, UniProt O43186 1-299). Particulars: protein: recombinant; tags: N-terminal GST; dsDNA, one strand shown. The method, boiled down:
as §1

The target of the next assay is ETV1 (Homo sapiens, UniProt P50549 1-477). To be noted: protein: recombinant; tags: N-terminal GST; dsDNA, one strand shown. The method, boiled down: as §1
ETV1, sequence (P50549 whole entry): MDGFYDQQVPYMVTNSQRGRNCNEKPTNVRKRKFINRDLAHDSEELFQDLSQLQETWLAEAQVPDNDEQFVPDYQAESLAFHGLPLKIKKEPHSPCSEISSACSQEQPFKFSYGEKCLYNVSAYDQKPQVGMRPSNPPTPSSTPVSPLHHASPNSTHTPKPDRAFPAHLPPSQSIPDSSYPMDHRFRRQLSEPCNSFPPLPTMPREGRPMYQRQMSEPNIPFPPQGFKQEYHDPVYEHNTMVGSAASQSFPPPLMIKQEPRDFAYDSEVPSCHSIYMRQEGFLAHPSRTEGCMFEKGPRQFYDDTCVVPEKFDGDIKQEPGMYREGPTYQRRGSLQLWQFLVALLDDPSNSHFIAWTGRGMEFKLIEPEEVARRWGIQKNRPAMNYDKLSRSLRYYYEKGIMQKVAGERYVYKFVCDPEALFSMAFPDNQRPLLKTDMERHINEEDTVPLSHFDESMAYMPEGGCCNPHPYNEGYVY
The next assay deals with T6, ERF (Homo sapiens, UniProt P50548 1-548).
T6 sequence: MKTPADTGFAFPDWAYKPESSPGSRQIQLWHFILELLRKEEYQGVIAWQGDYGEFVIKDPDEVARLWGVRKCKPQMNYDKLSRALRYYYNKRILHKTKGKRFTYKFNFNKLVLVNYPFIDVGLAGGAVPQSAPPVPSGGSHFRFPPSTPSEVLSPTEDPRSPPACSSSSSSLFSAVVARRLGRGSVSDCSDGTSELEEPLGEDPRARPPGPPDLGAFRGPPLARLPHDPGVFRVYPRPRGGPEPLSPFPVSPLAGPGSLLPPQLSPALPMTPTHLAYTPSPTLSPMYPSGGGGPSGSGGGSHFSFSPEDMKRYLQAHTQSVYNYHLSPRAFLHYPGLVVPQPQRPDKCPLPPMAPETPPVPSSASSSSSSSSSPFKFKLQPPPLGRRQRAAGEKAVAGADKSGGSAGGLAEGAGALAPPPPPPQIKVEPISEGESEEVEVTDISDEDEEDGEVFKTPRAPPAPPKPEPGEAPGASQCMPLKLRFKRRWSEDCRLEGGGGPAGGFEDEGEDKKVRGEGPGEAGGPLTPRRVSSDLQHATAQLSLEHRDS
Particulars: protein: recombinant; tags: N-terminal GST; dsDNA, one strand shown. The method, boiled down:
as §1

Another assay addresses T7, ETV3L (Homo sapiens, UniProt Q6ZN32 1-361).
T7 sequence: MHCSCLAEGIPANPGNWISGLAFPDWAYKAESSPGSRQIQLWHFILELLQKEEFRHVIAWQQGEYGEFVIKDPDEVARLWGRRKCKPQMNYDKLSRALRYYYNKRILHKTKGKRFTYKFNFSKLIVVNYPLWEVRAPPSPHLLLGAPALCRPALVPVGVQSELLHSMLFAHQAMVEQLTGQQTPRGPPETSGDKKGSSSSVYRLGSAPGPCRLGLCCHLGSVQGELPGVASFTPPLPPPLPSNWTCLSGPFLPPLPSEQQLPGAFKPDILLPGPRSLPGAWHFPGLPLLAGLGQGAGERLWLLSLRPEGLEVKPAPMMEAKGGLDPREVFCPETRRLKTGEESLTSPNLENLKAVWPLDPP
Particulars: protein: recombinant; tags: N-terminal GST; dsDNA, one strand shown. The method, boiled down:
as §1

For a further assay, the target named is T8, ETS2 (Homo sapiens, UniProt P15036 1-469).
T8 sequence: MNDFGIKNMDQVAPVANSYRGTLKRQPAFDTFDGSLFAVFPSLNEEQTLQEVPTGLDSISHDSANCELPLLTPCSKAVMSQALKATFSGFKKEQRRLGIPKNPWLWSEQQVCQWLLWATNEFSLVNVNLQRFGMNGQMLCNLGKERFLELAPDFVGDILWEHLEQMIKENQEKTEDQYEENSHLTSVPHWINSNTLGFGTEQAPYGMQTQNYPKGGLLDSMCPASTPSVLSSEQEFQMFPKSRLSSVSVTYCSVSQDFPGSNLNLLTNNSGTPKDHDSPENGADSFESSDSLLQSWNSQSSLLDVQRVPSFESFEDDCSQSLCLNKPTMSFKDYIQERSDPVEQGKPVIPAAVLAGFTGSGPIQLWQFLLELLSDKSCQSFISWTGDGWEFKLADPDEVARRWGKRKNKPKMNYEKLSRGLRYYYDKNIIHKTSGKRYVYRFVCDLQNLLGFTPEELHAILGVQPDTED
Particulars: protein: recombinant; tags: N-terminal GST; dsDNA, one strand shown. The method, boiled down: as §1

The next assay concerns the target T9, SPDEF (Homo sapiens, UniProt O95238 1-335).
T9 sequence: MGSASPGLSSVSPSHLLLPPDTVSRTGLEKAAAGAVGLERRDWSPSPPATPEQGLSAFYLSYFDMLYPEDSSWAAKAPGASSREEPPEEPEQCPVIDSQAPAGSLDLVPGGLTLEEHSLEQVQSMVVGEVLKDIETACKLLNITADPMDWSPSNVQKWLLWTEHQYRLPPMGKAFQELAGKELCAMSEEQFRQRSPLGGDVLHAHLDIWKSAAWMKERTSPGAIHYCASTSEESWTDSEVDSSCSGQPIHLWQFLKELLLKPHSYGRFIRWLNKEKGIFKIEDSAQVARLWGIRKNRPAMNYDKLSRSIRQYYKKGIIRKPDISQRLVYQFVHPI
To be noted: protein: recombinant; tags: N-terminal GST; dsDNA, one strand shown. In outline:
as §1

The next assay concerns the target T10, ETV7 (Homo sapiens, UniProt Q9Y603 1-341).
T10 sequence: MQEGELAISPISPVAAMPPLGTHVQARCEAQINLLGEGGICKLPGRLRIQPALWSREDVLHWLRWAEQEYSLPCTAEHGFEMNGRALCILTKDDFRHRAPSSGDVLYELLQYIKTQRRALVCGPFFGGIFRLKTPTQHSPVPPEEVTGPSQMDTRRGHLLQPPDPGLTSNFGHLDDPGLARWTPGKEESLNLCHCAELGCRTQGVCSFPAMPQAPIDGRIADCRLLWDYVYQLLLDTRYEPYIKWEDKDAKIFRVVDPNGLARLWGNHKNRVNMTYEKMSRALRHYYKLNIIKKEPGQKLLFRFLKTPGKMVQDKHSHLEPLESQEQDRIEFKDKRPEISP
Particulars: protein: recombinant; tags: N-terminal GST; dsDNA, one strand shown. In outline:
as §1

The target of a further assay is T11, ELF5 (Homo sapiens, UniProt Q9UKW6-2 1-255).
T11 sequence: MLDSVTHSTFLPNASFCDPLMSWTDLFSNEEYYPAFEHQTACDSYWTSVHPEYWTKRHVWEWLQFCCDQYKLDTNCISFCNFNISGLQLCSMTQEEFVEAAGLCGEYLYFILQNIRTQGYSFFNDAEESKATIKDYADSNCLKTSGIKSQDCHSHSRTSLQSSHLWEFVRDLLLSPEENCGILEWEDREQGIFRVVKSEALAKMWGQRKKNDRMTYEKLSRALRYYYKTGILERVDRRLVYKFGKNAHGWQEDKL
Particulars: protein: recombinant; tags: N-terminal GST; dsDNA, one strand shown. The method, boiled down: as §1

A further assay addresses T12, ETV3 (Homo sapiens, UniProt P41162-2 1-143).
T12 sequence: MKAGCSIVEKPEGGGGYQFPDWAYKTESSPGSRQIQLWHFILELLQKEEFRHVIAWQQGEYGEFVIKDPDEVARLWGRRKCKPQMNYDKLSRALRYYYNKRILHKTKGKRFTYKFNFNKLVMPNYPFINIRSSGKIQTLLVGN
To be noted: protein: recombinant; tags: N-terminal GST; dsDNA, one strand shown. The method, boiled down:
as §1

For a further assay, the target named is ETV6 (Homo sapiens, UniProt P41212 1-452). To be noted: protein: recombinant; tags: N-terminal GST; dsDNA, one strand shown. The method, boiled down: as §1
ETV6, sequence (P41212 whole entry): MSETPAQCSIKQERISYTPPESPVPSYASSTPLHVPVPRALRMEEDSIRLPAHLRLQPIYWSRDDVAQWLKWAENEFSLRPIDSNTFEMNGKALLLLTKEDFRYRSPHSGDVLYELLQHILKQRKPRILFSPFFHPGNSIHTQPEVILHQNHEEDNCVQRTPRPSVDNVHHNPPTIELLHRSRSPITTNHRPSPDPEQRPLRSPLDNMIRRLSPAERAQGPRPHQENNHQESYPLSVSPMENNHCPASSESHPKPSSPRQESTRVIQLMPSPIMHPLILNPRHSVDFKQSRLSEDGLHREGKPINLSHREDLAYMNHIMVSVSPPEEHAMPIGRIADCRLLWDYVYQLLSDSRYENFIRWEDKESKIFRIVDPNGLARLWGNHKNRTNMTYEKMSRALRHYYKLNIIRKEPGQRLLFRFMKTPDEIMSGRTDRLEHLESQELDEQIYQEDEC

ETV5, sequence (P41161 whole entry): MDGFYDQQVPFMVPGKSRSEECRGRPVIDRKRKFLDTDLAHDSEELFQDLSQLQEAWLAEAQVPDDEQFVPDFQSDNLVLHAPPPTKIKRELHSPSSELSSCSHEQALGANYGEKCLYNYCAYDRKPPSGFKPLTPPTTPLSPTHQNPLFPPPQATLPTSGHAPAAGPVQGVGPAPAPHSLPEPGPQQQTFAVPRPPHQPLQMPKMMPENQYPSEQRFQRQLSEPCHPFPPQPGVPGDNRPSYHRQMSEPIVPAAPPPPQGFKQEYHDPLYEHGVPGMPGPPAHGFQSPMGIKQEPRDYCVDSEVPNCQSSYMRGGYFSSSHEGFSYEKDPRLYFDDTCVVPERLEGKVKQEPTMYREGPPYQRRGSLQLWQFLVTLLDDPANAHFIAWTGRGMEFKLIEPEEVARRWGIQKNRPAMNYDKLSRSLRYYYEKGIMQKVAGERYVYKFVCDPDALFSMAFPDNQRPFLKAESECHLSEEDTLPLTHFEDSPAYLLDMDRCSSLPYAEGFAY
CRX, sequence (O43186 whole entry): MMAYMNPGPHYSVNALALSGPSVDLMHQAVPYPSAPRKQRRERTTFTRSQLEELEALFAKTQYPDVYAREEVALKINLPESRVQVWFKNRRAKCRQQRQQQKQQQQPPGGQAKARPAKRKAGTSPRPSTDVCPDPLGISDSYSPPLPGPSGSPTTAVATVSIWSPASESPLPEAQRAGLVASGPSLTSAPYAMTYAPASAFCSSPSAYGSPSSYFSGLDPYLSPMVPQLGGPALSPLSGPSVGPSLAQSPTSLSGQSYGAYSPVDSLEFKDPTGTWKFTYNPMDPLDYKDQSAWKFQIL
HSF1, sequence (Q00613 whole entry): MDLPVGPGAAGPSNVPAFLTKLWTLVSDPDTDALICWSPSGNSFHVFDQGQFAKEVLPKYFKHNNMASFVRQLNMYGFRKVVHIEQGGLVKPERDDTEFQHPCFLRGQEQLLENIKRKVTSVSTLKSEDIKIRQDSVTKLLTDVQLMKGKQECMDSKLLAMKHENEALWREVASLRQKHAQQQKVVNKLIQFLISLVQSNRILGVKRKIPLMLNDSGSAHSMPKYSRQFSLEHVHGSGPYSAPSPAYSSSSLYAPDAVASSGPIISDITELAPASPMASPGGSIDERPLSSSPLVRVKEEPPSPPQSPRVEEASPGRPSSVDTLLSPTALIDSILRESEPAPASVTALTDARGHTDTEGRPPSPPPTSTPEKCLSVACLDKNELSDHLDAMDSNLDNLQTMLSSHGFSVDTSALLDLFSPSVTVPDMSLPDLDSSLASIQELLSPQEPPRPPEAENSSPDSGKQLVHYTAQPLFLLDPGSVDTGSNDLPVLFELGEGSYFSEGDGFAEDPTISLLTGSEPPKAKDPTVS
ELF4, sequence (Q99607 whole entry): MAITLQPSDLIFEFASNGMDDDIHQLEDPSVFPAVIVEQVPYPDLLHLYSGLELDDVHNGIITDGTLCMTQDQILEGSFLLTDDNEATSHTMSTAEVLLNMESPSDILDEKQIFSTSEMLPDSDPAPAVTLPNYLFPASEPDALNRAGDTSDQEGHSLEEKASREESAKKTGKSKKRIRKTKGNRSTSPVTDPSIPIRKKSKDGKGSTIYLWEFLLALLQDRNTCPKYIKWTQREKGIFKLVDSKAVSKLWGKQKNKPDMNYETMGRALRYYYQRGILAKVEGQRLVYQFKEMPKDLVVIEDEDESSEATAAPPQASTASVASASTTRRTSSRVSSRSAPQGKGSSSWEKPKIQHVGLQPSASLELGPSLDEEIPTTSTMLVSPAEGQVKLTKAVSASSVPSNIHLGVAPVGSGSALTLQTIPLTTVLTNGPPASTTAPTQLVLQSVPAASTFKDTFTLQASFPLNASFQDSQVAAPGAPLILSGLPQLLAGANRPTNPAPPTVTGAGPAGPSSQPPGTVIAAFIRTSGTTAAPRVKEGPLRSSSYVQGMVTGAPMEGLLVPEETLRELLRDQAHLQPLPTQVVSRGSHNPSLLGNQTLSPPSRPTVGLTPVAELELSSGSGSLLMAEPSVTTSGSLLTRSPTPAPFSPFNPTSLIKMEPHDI

Consider TAATTC, for which the binding signal with FEV is 1.36 fold enrichment (6-mer frequency, TF over GST control); with ETV5, 1.44 fold enrichment (6-mer frequency, TF over GST control); in the assay with HSF1 it was 2.33 fold enrichment (6-mer frequency, TF over GST control); with SPIC it was 1.44 fold enrichment (6-mer frequency, TF over GST control); with ELF4, 1.48 fold enrichment (6-mer frequency, TF over GST control); with ELK4 it was 1.3 fold enrichment (6-mer frequency, TF over GST control). Moreover, the binding signal with ETV2 is 1.51 fold enrichment (6-mer frequency, TF over GST control); with ELF3, 1.29 fold enrichment (6-mer frequency, TF over GST control); in the assay with CRX, 3.05 fold enrichment (6-mer frequency, TF over GST control); with ETV1 it was 1.4 fold enrichment (6-mer frequency, TF over GST control); in the assay with ERF, 1.29 fold enrichment (6-mer frequency, TF over GST control); with ETV3L, 1.38 fold enrichment (6-mer frequency, TF over GST control). The binding signal with ETS2 is 1.48 fold enrichment (6-mer frequency, TF over GST control); with SPDEF, 1.37 fold enrichment (6-mer frequency, TF over GST control); with ETV7, 1.38 fold enrichment (6-mer frequency, TF over GST control); in the assay with ELF5, 1.41 fold enrichment (6-mer frequency, TF over GST control); in the assay with ETV3, 1.51 fold enrichment (6-mer frequency, TF over GST control); in the assay with ETV6, 1.53 fold enrichment (6-mer frequency, TF over GST control).
